CDC25B CDK2 inh = primary biochemical HTRF screen for blockers of M-phase inducer phosphatase 2 binding to CDK2/cyclin A. actives 0.72% (n = 94,000). HTRF CDC25B-CDK2/CyclinA binding, anti-His/anti-Flag; stronger effect = higher value. z-score (no concentration beside the values). P30305+P24941; in the data active = z-score above about 3.2
TAR Tat displ = TAR RNA-Tat peptide displacers, HIV-1, primary screen, biochemical, FRET, FAM/TAMRA-labeled Tat. HIV-1 TAR RNA, Tat peptide displacement FRET; stronger effect = higher value. z-score (test concentration not listed). actives 0.6% (n = 100,000); active = z-score of 3 or more in at least 2 runs
A number is an active result; - = inactive; . = no result given. Shown are actives, neighbours in structure and some others; about 0.9% of the full set was active somewhere.

SMILES	CDC25B CDK2 inh	TAR Tat displ
COC(=O)c1cc(S(=O)(=O)NCCC2=CCCCC2)c[nH]1	.	-
O=C(NCc1ccco1)c1ccc2c(=O)[nH]c3c(C(=O)NCC4CCCO4)sc(=S)n3c2c1 (stereo not given)	.	4.7
Cc1ncc(CCCCN(C)C)c2c1[nH]c1ccccc12	-	-
Nc1ccc(O)c(-c2nc3ccc(N)cc3s2)c1	-	36
O=c1[nH]c(-c2ccccc2O)nc2c1Cc1cc(Cl)ccc1O2	-	-
CC1Sc2ccc(S(=O)(=O)CCC(=O)Nc3ccc(Cl)cc3)cc2NC1=O (stereo not given)	.	-
COc1cccc2c1Oc1[nH]c(-c3ccccc3F)nc(=S)c1C2	-	-
Clc1ccccc1/C=C/c1nn2c(-c3ccncc3)nnc2s1	-	-
COc1ccc(S(=O)(=O)N2CCN(CC(=O)Nc3cc(NC(C)=O)ccc3OC)CC2)cc1	-	.
Cc1ccc(-c2nnc3sc(/C=C/c4ccco4)nn23)cc1	14	20
O=C1c2ccccc2-c2onc3c(N4CCOCC4)cc(NCCO)c1c23	-	-
CN(C)CCCNc1cc(N(C)CCO)c2noc3c2c1C(=O)c1ccccc1-3	-	7
O=C(O)c1c[nH]c2ccc(S(=O)(=O)N3CCC(O)CC3)cc2c1=O	.	-
O=C(CSc1nc2ccc(N3C(=O)c4ccccc4C3=O)cc2s1)NC1CC1	-	.
COc1ccc(C2CC(=O)N3CN(CCC(C)C)CSC3=C2C#N)cc1OC (stereo not given)	4.7	-
Clc1ccc(Cc2nnc3sc(/C=C/c4cccs4)nn23)cc1	-	-
O=C1c2ccccc2-c2onc3c(N4CCOCC4)cc(Nc4ccccc4)c1c23	-	-
CC(CS(=O)(=O)c1ccc2c(c1)NC(=O)CS2)C(=O)NCc1ccco1 (stereo not given)	.	5.3
O=C(C1CCN(c2nc3ccccc3n3cccc23)CC1)N1CCN(c2ccccc2F)CC1	.	-
CC(C)CC1Oc2ccccc2C2CC(c3ccccc3O)=NN12 (stereo not given)	-	-
CCOC(=O)C1CCN(c2cc(NCC(=O)O)c3c4c(onc24)-c2ccccc2C3=O)CC1	5.89	-
O=C(NCCCN1CCCCC1)C1CCCN(c2nc3cccnc3s2)C1 (stereo not given)	.	-
O=C(CSc1ccsc1[N+](=O)[O-])Nc1cc(F)ccc1F	-	-
Cc1ccc2c(c1)S/C(=C\c1sc3ccccc3[n+]1C)N2CCO	-	7.9
O=C(NCc1cccnc1)C1CCC(Cn2c(=S)[nH]c3ccccc3c2=O)CC1 (stereo not given)	-	.
SMILES	CDC25B CDK2 inh	TAR Tat displ
Cc1nc(-c2ccccc2)c(-c2ccccc2)s1	-	-
N#CC1=C2SCN(c3ccc(F)cc3)CN2C(=O)CC1c1cccc(Br)c1 (stereo not given)	3.28	-
Clc1cccc(-c2nnn3c2nc(N2CCOCC2)c2ccccc23)c1	-	-
O=C(O)c1cc(-c2ccccc2)nc2ccccc12	-	-
COc1cc(NC(=O)C2=Cc3sc(C)c(C)c3CS2)cc(OC)c1	.	-
Cn1nc(C(=O)N(Cc2ccco2)CC2CCCO2)c2c1-c1ccccc1OC2 (stereo not given)	-	-
CN1C2=C(C(=O)CC(C)(C)C2)C(c2cccs2)C2=C1CC(C)(C)CC2=O	16	.
CCCc1nn2c(=O)cc(CSc3ccccc3N)nc2s1	.	-
CC(C)Nc1cc(N2CCCC2)c2noc3c2c1C(=O)c1ccccc1-3	-	-
Cn1c(=O)c2cc3cc(Cl)ccc3nc2c2c(=O)n(-c3ccccc3)c(=O)n(-c3ccccc3)c21	-	.
Oc1cc2c(cc1O)C1c3ccc(O)c(O)c3OCC1(O)C2 (stereo not given)	.	29
Cc1ccccc1N1CSC2=C(C#N)C(c3cccs3)CC(=O)N2C1 (stereo not given)	5.09	-
O=C(Cc1ccccc1)N(c1ccc2oc(=O)sc2c1)S(=O)(=O)c1ccccc1	-	-
CN(CC(=O)N1CCc2ccccc2C1)S(=O)(=O)c1ccc2c(c1)CCCC(=O)N2	.	-
CC(C)(C)c1nc2scc(-c3ccccc3)c2c(=O)o1	5.9	-
CC1CC(C)(C)NC(=S)N1CCCC(=O)N1CCN(c2ccccn2)CC1 (stereo not given)	-	.
Cc1ccc(CNc2c(-c3ccc(C(C)C)cc3)c(=O)c2=O)cc1	.	-
CC(=O)Nc1cccc(OCc2cc(=O)n3oc(C)cc3n2)c1	-	8.06
CCOC(=O)C1CCN(S(=O)(=O)c2ccc3c(c2)S(=O)(=O)N=CN3)CC1	.	-
Cc1ccc(C2C=C(c3ccccc3)Nc3nc(NC(=O)c4cccs4)nn32)cc1 (stereo not given)	-	.
O=C(NCC1CCCO1)c1cccc(N2C(=O)CCS2(=O)=O)c1 (stereo not given)	-	-
O=C(CCc1nc2sc3c(c2c(=O)[nH]1)CCCCC3)N1CCN(Cc2ccc3c(c2)OCO3)CC1	.	10.5
CN1CCN(c2cc(Nc3ccc4c(c3)OCO4)c3c4c(onc24)-c2ccccc2C3=O)CC1	10	-
CCn1c[n+](CC(O)COc2ccccc2)c2ccccc21 (stereo not given)	-	-
O=C1CCCc2cc(S(=O)(=O)NCCN3CCOCC3)ccc2N1	.	-
SMILES	CDC25B CDK2 inh	TAR Tat displ
CCN1C(=O)c2cccc3c(S(=O)(=O)NC(Cc4ccccc4)C(=O)O)ccc1c23 (stereo not given)	-	-
N#CC1=C2SCN(c3ccc(Br)cc3)CN2C(=O)CC1c1cccc(F)c1 (stereo not given)	6.61	-
COc1cc(OC)cc(-n2nnc(-c3nc(-c4ccncc4)no3)c2N)c1	.	-
Cc1nn(-c2nncc(-c3ccc(F)cc3)n2)c2c1C(c1ccc(C(=O)O)cc1)CC(=O)N2 (stereo not given)	-	3.66
Fc1ccc(-c2cn3c(n2)Cc2ccccc2C3)cc1	18	.
COc1ccc(OC)c(NS(=O)(=O)c2cc3c(cc2Cl)NC(=O)CO3)c1	.	-
CCN(CC)C/C(C)=N/Nc1ccccc1	-	.
O=C1CCCC2=C1C(c1cccs1)N(S(=O)(=O)c1ccc(F)cc1)c1ccccc1N2 (stereo not given)	.	-
O=S(=O)(Nc1ccc(Oc2ccc(F)cc2)cc1)c1ccc(Cl)cc1	12.5	.
COc1ccc(Nc2nc(N)c3ccccc3n2)cc1	-	-
O=C(c1ccc(Cl)cc1)N1N=C(c2ccccc2)CC1(O)C(F)(F)F (stereo not given)	-	.
CC(=O)N1N=C(c2cc(C3CC3)nc3ccccc23)OC1c1ccccc1 (stereo not given)	.	-
O=C(O)CNc1cc(N2CCC(c3ccccc3)CC2)c2noc3c2c1C(=O)c1ccccc1-3	5.1	-
COC(=O)c1cc2oc3ccccc3c2n1CC(=O)NCc1ccco1	-	8
Cc1ccccc1C(=O)Nc1cnc2oc(-c3ccc(C(C)C)cc3)nn2c1=O	.	-
N#Cc1ccc(-c2cc(C(=O)O)c3c(ccc4ccccc43)n2)cc1	12	.
O=C1CCN(c2cc(Nc3ccc(C(=O)O)cc3)c3c4c(onc24)-c2ccccc2C3=O)CC1	-	27
CN(C)CCNc1cc(N2CCOCC2)c2noc3c2c1C(=O)c1ccccc1-3	-	-
Cc1ccn2c(=O)c(NC(=O)c3ccccc3C)cnc2c1	-	-
O=C(O)c1cccc2cccc(C(=O)O)c12	-	.
CCC(=O)Nc1nc2ccc(NC(=O)c3cnccn3)cc2s1	.	-
Cc1ccccc1Nc1nc(NCc2ccco2)c2ccccc2n1	6	-
COC(=O)CNC(=O)N1CCN(Cc2ccc3nccnc3c2)CC1	.	-
O=C(COC(=O)c1cccs1)c1ccc(Cl)cc1	17	.
CCOC(=O)c1c(C)[nH]c(NC(=O)N(CC)CC)c1C	-	-

Assay outcomes: PubChem BioAssay, Center for Chemical Genomics, University of Michigan
